Screening results as filed in PubChem.
Compounds with a hit are over-represented: about 1.1% of the library has one in this group of screens.
VLA-4 inh: inhibition in human VLA-4 binding assay, primary screen, VLA-4 allosteric modulator project, MLPCN library, flow cytometry, VLA-4 expressing cells | Integrin alpha-4 (Homo sapiens), P13612 | ligand binding flow cytometry | inhibition, % (about 7 µM as worked out from the volumes in the protocol) | actives 0.2% (n = 330,000) | AID 2557, 2010; in the data active means inhibition above about 50%
Target sequence (P13612 whole entry, looked up): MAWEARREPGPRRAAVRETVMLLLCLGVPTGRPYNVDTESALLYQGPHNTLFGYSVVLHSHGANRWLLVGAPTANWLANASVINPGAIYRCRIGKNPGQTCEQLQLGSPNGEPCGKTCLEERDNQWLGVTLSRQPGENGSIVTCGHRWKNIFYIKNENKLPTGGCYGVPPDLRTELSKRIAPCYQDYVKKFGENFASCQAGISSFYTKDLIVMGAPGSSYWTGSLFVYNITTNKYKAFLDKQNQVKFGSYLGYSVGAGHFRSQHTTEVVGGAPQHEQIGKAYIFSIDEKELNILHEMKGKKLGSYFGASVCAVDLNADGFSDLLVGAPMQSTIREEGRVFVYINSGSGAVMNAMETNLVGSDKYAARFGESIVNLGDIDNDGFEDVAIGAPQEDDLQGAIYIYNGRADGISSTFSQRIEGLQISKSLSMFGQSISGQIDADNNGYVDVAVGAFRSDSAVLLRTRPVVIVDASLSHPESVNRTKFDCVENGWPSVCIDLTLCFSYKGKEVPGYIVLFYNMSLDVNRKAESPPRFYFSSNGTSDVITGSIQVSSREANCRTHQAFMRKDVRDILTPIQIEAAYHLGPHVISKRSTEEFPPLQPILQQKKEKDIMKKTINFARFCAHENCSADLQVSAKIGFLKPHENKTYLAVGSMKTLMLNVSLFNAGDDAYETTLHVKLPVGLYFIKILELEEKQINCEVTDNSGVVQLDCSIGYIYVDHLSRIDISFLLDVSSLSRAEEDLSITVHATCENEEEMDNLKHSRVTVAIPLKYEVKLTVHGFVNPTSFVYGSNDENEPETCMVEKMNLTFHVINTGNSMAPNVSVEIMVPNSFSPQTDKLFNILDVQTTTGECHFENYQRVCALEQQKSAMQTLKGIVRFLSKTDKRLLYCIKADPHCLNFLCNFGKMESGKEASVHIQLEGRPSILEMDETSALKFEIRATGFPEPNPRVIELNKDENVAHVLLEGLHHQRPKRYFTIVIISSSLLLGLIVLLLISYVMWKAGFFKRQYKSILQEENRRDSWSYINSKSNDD
CIT2-GFP yeast: modulators of CIT2-GFP expression in yeast, primary screen, S. cerevisiae, GFP fusion, multiplex flow cytometry, MLPCN library; S. cerevisiae CIT2-GFP strain, 3 h; 100 means same as DMSO wells; GFP response vs DMSO, % at 10 µM; actives 0.065% (n = 320,000);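 active means GFP response relative to DMSO above a set limit, near the screen mean plus 3 SD, cut at about 150% in these data; inconclusive means Fewer than 70 cells measured for a yeast strain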;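 further: ratio of well median GFP fluorescence to mean of DMSO wells on the plate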
MEP2-GFP yeast: modulators of MEP2-GFP levels in yeast, primary screen, S. cerevisiae, multiplex flow cytometry, MLPCN library. S. cerevisiae MEP2-GFP strain, 3 h; 100% = DMSO control level. GFP response vs DMSO, % at 10 µM. actives 0.51% (n = 330,000). AID 2016, 2009;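 active means GFP response versus DMSO above a set limit, roughly screen mean plus 3 SD, cut at about 180% in these data; inconclusive means fewer than 70 cells counted for a yeast strain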;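 further: median GFP fluorescence of the barcode-gated MEP2-GFP cells per well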
LAP4 TOR yeast: modulators of LAP4-GFP expression in yeast, primary screen, S. cerevisiae, multiplex flow cytometry, MLPCN library | GFP response vs DMSO, % at 10 µM | actives 0.34% (n = 320,000) | 3 h; median GFP as percent of DMSO wells;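 active means GFP response vs DMSO above a set limit, about the screen mean plus 3 SD, cut at about 150% in these data; inconclusive means under 70 cell events counted for the yeast strain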
AGP1-GFP MLPCN: modulators of AGP1-GFP expression in yeast TOR pathway, primary screen, cell-based, multiplex flow cytometry, S. cerevisiae, MLPCN library; 3 h; GFP as percent of DMSO wells; GFP response vs DMSO, % at 10 µM; actives 0.02% (n = 320,000); AID 2066, 2009;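 active means GFP response relative to DMSO above a set limit, near screen average plus 3 SD, cut at about 150% in these data; inconclusive means fewer than 70 cells counted for the yeast strain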;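 further: median GFP channel fluorescence of the gated AGP1 strain per well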
RPL19A TOR yeast: RPL19A-GFP expression modulators in yeast, primary screen, cell-based, S. cerevisiae, multiplex flow cytometry, MLPCN; S. cerevisiae RPL19A-GFP strain, 3 h; hits give low values; percent response vs DMSO, % at 10 µM; actives 0.3% (n = 330,000);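 active means percent response vs DMSO below 50%; inconclusive means fewer than 70 events counted for the yeast strain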;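 further: median channel GFP fluorescence of the barcoded RPL19A-GFP strain; ratio of sample median GFP to plate DMSO average so 100% = DMSO; lower means less RPL19A-GFP as with rapamycin TOR inhibition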
An asterisk follows results filed as active; ? = inconclusive; / = no result shown; + = active, no number; [ ] = remark or other dose.

SMILES	VLA-4 inh	CIT2-GFP yeast	MEP2-GFP yeast	LAP4 TOR yeast	AGP1-GFP MLPCN	RPL19A TOR yeast
Cc1[nH]ncc1-c1ccccc1Cl	21.3	?	336.5*[may fluoresce violet]	95.8	19.8	47.7*[may fluoresce violet]
CC(=O)c1ccccc1NC(=O)COC(=O)c1ccccc1NC(=O)c1ccccc1	0.0	720.1*[may fluoresce green]	+[may fluoresce green]	986.4*[may fluoresce green]	224.5*[may fluoresce green]	249.4
CCCCC(=O)Nc1nnc(SCC(=O)N2CCN(c3ccccc3OC)CC2)s1	-25.0	?	218.7*[may fluoresce violet]	87.6	?	23.4*[may fluoresce violet]
Cc1ccc(S(=O)(=O)N2CCCCC2)cc1NC(=O)Cn1ncc(Cl)c(Cl)c1=O	22.1	90.8	91.9	88.4	88.0	93.9
Cc1ccc(/C=N/NC(=O)NC2CCCCC2)o1	-6.8	99.1	96.3	95.6	92.5	90.2
COc1ccc(-c2[nH]ncc2CN(CCO)Cc2cccs2)c(F)c1	5.0	117.7	198.5*	129.4	102.7	101.8
CN(C)C(=O)CN(C)S(=O)(=O)c1ccc(Cl)cc1	-1.1	104.4	96.0	101.1	100.4	98.4
COc1cc(Cl)c(C)cc1NC(=O)CSC1=NCCS1	15.0	87.6	96.2	97.5	89.7	98.5
Cc1ccc2c(c1)[nH]c1c(=O)n(CCCN3CCOCC3)cnc12	11.3	105.5	113.9	101.6	103.1	103.5
CCn1c(SCC(=O)N(C)Cc2ccc(OC)c(F)c2)nc2cc(S(N)(=O)=O)ccc21	-11.7	105.6	96.9	114.1	106.8	101.0
CCOc1ccc(NS(=O)(=O)c2cc(C(=O)N(CC)CC(=O)NCc3cccs3)ccc2C)cc1	12.4	101.6	103.9	109.9	108.2	101.3
CCCC[n+]1c2ccccc2cc2ccccc21	18.4	?	234.2*[may fluoresce violet]	105.2	19.6	60.7
CCN(CC)CCCN(C(=O)c1ccc(Br)cc1)c1nc(-c2ccc(OC)cc2)cs1	10.9	159.9*	+	276.2*	160.8*	80.3
COc1ccc(NC(=O)CN(C)S(=O)(=O)c2cnc[nH]2)cc1Cl	4.2	97.8	97.5	104.2	100.3	97.4
Cc1ccc(CNC(=O)[C@H](C)NC(=O)C2CCN(C(=O)[C@@H]3CCCN3C(=O)OC(C)(C)C)CC2)cc1	-18.3	107.0	107.3	101.1	108.6	101.4
O=S1(=O)C=C(Sc2nnc(-c3ccccc3)o2)c2ccccc21	40.6	?	166.5	257.6*[may fluoresce violet]	27.6	74.5
CCN(CC)S(=O)(=O)c1ccc(C(=O)N(c2ccc(C)cc2)C2C=CS(=O)(=O)C2)cc1 (configuration not stated)	2.1	?	160.3	62.3	?	40.9*[may fluoresce violet]
O=C(O)C1CC=CCC1C(=O)N1CCN(c2nc(-c3ccccc3)c3ccccc3n2)CC1 (configuration not stated)	4.4	?	92.1	89.9	17.4	101.4
CC1CCCCC12NC(=O)N(CC(=O)NCCc1c[nH]c3ccccc13)C2=O (configuration not stated)	7.1	103.8	102.7	110.8	109.8	110.4
O=C(COC(=O)c1cccc(S(=O)(=O)N2CCOCC2)c1)c1ccccc1	-5.7	?	308.1*[may fluoresce violet]	75.2	15.5	53.2
CC(C)[C@H](NC(=O)[C@@H]1CSC2c3ccccc3C(=O)N21)C(=O)NCc1ccncc1 (some centres not stated)	14.3	?	163.0	89.3	?	27.0*[may fluoresce violet]
Cc1cccc(C(=O)NNC(=O)Nc2ccccc2)c1	14.5	103.2	104.0	96.4	102.6	104.5
CN(C)c1ccc(-n2cccc2/C=C/[N+](=O)[O-])cc1	15.0	89.7	98.7	154.8*	96.4	92.1
CCN(CCCNC(=O)C1CCN(C(=O)c2cc3sccc3n2C)CC1)Cc1ccccc1	15.0	?	283.4*[may fluoresce violet]	107.4	?	44.3*[may fluoresce violet]
COc1ccc(Cl)cc1N(CC(=O)N1CCCC1)S(=O)(=O)c1ccc(C)cc1	-1.4	?	216.3*[may fluoresce violet]	90.2	?	47.0*[may fluoresce violet]
SMILES	VLA-4 inh	CIT2-GFP yeast	MEP2-GFP yeast	LAP4 TOR yeast	AGP1-GFP MLPCN	RPL19A TOR yeast
CCN(Cc1ccccc1)S(=O)(=O)c1ccc(C(=O)Nc2nnc(C)o2)cc1	0.9	92.3	104.2	187.7*	100.9	94.1
CCCCOc1ccc(C(=O)N2CCN(c3ccc(N4CCOCC4)nn3)CC2)cc1	-1.0	69.9	79.0	157.5*	68.0	77.5
COC(=O)c1cc(CSc2nc3ccccc3c(=O)n2C)oc1C	-2.4	84.9	108.0	116.7	94.7	97.7
O=c1[nH]c2ccccc2cc1CN(Cc1ccco1)S(=O)(=O)c1ccccc1	-2.5	109.3	104.5	97.7	102.2	99.3
O=C(NCC1CCCO1)c1cnn2c(C(F)F)cc(C3CC3)nc12 (configuration not stated)	-19.3	108.4	91.2	66.7	87.9	103.3
CC1(C)CC(=O)C2=C(C1)OC1=C(C(=O)CC(C)(C)C1)C2c1ccc(O)c([N+](=O)[O-])c1	-7.6	107.2	102.7	84.2	101.9	103.9
O=C(O)CCC(=O)Nc1ccc(S(=O)(=O)c2ccc(NC(=O)CCC(=O)O)cc2)cc1	3.0	104.8	97.4	101.7	151.1*	103.0
CCCCc1ccc(/C=C2\C(=O)c3ccccc3C(O)=C2C(=O)OCC)cc1	/	90.8	115.2	162.8*	80.8	99.3
CCOC(=O)Cc1n[nH]c(=O)c2ccccc12	2.6	100.7	93.4	97.1	103.6	96.0
Cc1ccc(S(=O)(=O)N2[C@@H](c3ccccc3F)C(C(=O)O)=CC[C@H]2c2cccs2)cc1	8.5	106.7	93.0	129.2	87.1	97.8
CCc1nnc(NC(=O)c2ccc(S(=O)(=O)N(C)Cc3ccccc3)cc2)o1	11.6	95.3	112.9	186.1*	101.4	92.2
O=[N+]([O-])c1ccccc1OCCOc1ccccc1[N+](=O)[O-]	-1.3	131.2	529.8*	167.3*	155.2*	73.1
O=C(NCc1ccccc1)NS(=O)(=O)c1ccccc1Cl	0.0	89.9	105.8	102.4	99.5	99.3
Cc1cccc(NC(=O)/C(C#N)=C/c2ccc(Cl)cc2)n1	4.4	84.0	97.8	109.7	88.9	86.2
CCN(CC)Cc1c(C(=O)N/N=C/c2ccccn2)nnn1-c1nonc1N	3.5	?	295.2*[may fluoresce violet]	89.8	19.1	54.6
COc1ccc(CN(C)C(=O)[C@H](Cc2ccccc2)NC(=O)c2ccco2)c(OC)c1	13.9	93.4	96.9	102.8	105.5	97.1
CC(C)[C@H](NS(=O)(=O)c1cccc(C(F)(F)F)c1)C(=O)OCC(=O)NC(=O)NCc1ccco1	4.1	101.5	95.3	102.4	100.2	100.2
